Results published in PubChem BioAssay (NCATS).
Records with an inconclusive call do not appear. Calls of active or inactive are those of the source. The call rests on the fitted dose curve; in most records, active means well fitted curve in the direction sought with a large enough effect; inconclusive means small, poorly fitted or top-dose-only effect, or another doubt; inactive means no such curve, though single readings can be large; an effect the other way counts as inactive or inconclusive.

Assays:
[1] = BET inhibitor-based combinations targeting novel dependencies in MECOM-rearranged (r) AML: SET-2 cell line (AID 2202231); settings: SET-2 AML cells viability, CellTiter-Glo luminescence, 48 h; viability: hits give low values, concentration not given here; further: nearly all actives have a fitted effect of over 35% in size;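 on viability: plate controls were DMSO treated cells for no effect and wells without cells for full effect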
Method in brief: (§1)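 AML cell lines seeded at 500 cells/well, treated with 11-point dose curves for 48 h. Viability by CellTiter-Glo luminescence, normalised to DMSO and empty wells; activity expressed as AUC and per-cell-line Z-transformed AUC.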

[2] = BET inhibitor-based combinations targeting novel dependencies in MECOM-rearranged (r) AML: OCI-AML3 cell line (AID 2202232); settings: CellTiter-Glo luminescence, 48 h; Potency: OCI-AML3 viability; series mostly up to 46 µM; further: nearly all actives have a fitted effect of over 35% in size
Method in brief: as §1

[3] = BET inhibitor-based combinations targeting novel dependencies in MECOM-rearranged (r) AML: MV-4-11 cell line (AID 2202233); settings: MV-4-11 AML viability, CellTiter-Glo luminescence, 48 h; series mostly up to 46 µM; further: nearly all actives have a fitted effect of over 45% in size
Method in brief: (§2)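 Cells at 500/well were exposed for 48 hr to MIPE v5.0 drugs as 11-point dose curves. Viability was read by CellTiter-Glo luminescence and normalized to DMSO and empty-well controls. Activity was expressed as AUC and per-cell-line Z-AUC.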

[4] = BET inhibitor-based combinations targeting novel dependencies in MECOM-rearranged (r) AML: HNT-34 cell line (AID 2202234); settings: HNT-34 AML viability, CellTiter-Glo luminescence, 48 h; series mostly up to 46 µM; further: nearly all actives have a fitted effect of over 35% in size
Method in brief: as §2

[5] = BET inhibitor-based combinations targeting novel dependencies in MECOM-rearranged (r) AML: UCSD-AML1 cell line (AID 2202235); settings: UCSD-AML1 AML cells viability, CellTiter-Glo, 48 h; series mostly up to 46 µM; further: nearly all actives have a fitted effect of over 40% in size
Method in brief: as §2

[6] = BET inhibitor-based combinations targeting novel dependencies in MECOM-rearranged (r) AML: AML-191 cell line (AID 2202236; further: nearly all actives have a fitted effect of over 35% in size); settings: AML-191 viability, CellTiter-Glo luminescence, 48 h; series mostly up to 46 µM
Method in brief: as §1
Potency means the concentration at half of the fitted maximal effect.

CC(C)(O)CNc1ncc(-c2ccnc(Nc3ccncc3)n2)c(CC2CC2)n1
active: Potency [1] 18.6 µM | Potency [2] 18.6 µM | Potency [3] 5.9 µM | Potency [4] 9.34 µM | Potency [5] 14.8 µM | Potency [6] 13.2 µM

CCOc1ccc(-n2c([C@@H](C)N(Cc3cccnc3)C(=O)Cc3ccc(F)c(C(F)(F)F)c3)nc3ncccc3c2=O)cc1
active: Potency [3] 18.6 µM
inactive: viability [1] 112% | Potency [2] | Potency [4] | Potency [5] | Potency [6]

Cc1cc(-n2c(=O)ccc3cnc4[nH]ccc4c32)ccc1F
active: Potency [3] 16.6 µM | Potency [5] 18.6 µM | Potency [6] 20.9 µM
inactive: viability [1] 115% | Potency [2] | Potency [4]

CN(Cc1ccc(/C=C/C(=O)NO)cc1)CC12CC3CC(CC(C3)C1)C2
active: Potency [1] 0.105 µM | Potency [2] 0.148 µM | Potency [3] 0.0934 µM | Potency [4] 0.148 µM | Potency [5] 0.132 µM | Potency [6] 0.148 µM
